Screening data (PubChem)
Only a selection was taken, and hits are over-represented in it overall.
HIV RNase H inh: inhibitors of HIV-1 reverse transcriptase RNase H | inhibition, % at 10 µM | AID 565 | RT-RNase H RNA/DNA duplex cleavage, fluorescence | 65,000 tested, 1.9% active | P04585; in the data active = inhibition above about 50%
A number is an active result; . = inactive.

SMILES	HIV RNase H inh
COc1ccc(OC)c(NC(=O)CS(=O)(=O)c2ccccc2)c1	.
Cc1cc(C)n2c3c(c(C#N)c2n1)CC(C)(C)OC3	.
CN1C(=O)c2c(sc3c2CCCC3)NC1c1ccccc1O (configuration not stated)	52
Cc1ccc(C)c(NC(=O)CSc2nc3c(c(=O)n2C)SC(C)C3)c1 (configuration not stated)	.
COc1ccc(N2Cc3ccccc3C2)cc1Cl	54.9
Cc1cccc(CSc2nnc(-c3ccccn3)n2N)c1	52.0
CCC(Sc1nc2cc3c(cc2c(=O)n1Cc1ccco1)OCO3)C(=O)Nc1cccc(OC)c1 (configuration not stated)	60
CCOC(=O)c1sc(NC(=O)CSc2ccccn2)c(C#N)c1C	.
CCCCC(CC)C(=O)Nc1ccccc1C(=O)NC(C)C (configuration not stated)	.
COc1cc2cc3c(N)c(C(=O)NCc4ccco4)sc3nc2cc1OC	.
CN1CCc2c(sc3c2C(=O)NC(c2cn(Cc4ccccc4)c4ccccc24)N3)C1 (configuration not stated)	.
O=c1c2ccccc2n2nnnc2n1-c1ccccc1	.
CC(=O)c1cccc(NC(=O)CCS(=O)(=O)c2cccc3nonc23)c1	.
CCSc1nnc(NC(=O)c2cc3c(s2)CCCC3)s1	.
Cc1nc(Nc2cccc(C(F)(F)F)c2)nc2c1C(=O)CC(C)C2 (configuration not stated)	51
NC(=O)C1CCN(S(=O)(=O)c2cccc(S(=O)(=O)N3CCCCC3)c2)CC1	.
c1ccc(Cn2nnc3c(N4CCC5(CC4)OCCO5)ncnc32)cc1	.
CC(C)CC1C(C#N)=C(N)SC(N)=C1C#N	51.0
CC(=O)Nc1nc2n(n1)C(c1ccc(Cl)cc1)C=C(C)N2 (configuration not stated)	.
COc1ccc(-c2nnc(SCC(=O)Nc3ncc(C)s3)n2-c2ccccc2)cc1OC	.
N#CC1=C(N)SC(N)=C(C#N)C1Cc1ccccc1	.
Cc1noc(C)c1C(=O)OCC(=O)c1cc(C)n(Cc2ccccc2Cl)c1C	.
O=C(Oc1ccc(-c2nnco2)cc1)N(c1ccccc1)c1ccccc1	.
COc1cc(C(=O)N2CCC(n3cnc4cc(F)ccc43)CC2)cc(OC)c1OC	.
Cc1nnc(NC(=O)CCCCCN2C(=O)C3C4C=CC(C4)C3C2=O)s1 (configuration not stated)	.
SMILES	HIV RNase H inh
CCCn1nnnc1SCC(=O)N(C(C)C)C(C)C	65
O=C(Nc1nnc(CCN2CCOCC2)s1)C1CCCCC1	.
O=c1c2ccccc2n2cnnc2n1-c1ccccc1	.
Cc1cnc(NC(=O)c2c(O)c3cccc4c3n(c2=O)CCC4)s1	.
Nc1nc(-c2ccco2)cs1	.
Cc1ccc(-c2nnn(CC(=O)N(Cc3cccs3)C(C(=O)NC3CCCC3)c3ccco3)n2)o1 (configuration not stated)	.
Oc1ccccc1C(=S)N1CCCCC1	53
O=C(O)C1C2C=CC(O2)C1C(=O)Nc1ccc(S(=O)(=O)N2CCc3ccccc32)cc1 (configuration not stated)	.
Cc1cccc(C)c1OCC(=O)Nc1cccc(-c2nnc(-c3ccccc3)o2)c1	.
COc1ccc(Cn2nnnc2C(c2cccs2)N2CCN(c3ccccc3)CC2)cc1 (configuration not stated)	.
O=C(Nc1nnc(COc2ccccc2)s1)c1ccco1	.
O=c1oc(-c2cccc(S(=O)(=O)N3CCOCC3)c2)nc2ccccc12	.
CCOc1cc2[nH]c(=O)n(CCCCC(=O)NC3CCCCCC3)c(=O)c2cc1OCC	.
CS(=O)(=O)Nc1ccc(C(=O)NC2CCCC2)cc1	.
Nc1nc2ccc(N3CCOCC3)cc2s1	.
Cc1cccc2cc(CN(Cc3nnnn3Cc3ccco3)C3CCCC3)c3nnnn3c12	.
Cc1ccnc(NC(=O)COC(=O)C2COc3ccccc3O2)n1 (configuration not stated)	.
CCn1c(CNC(=O)c2ccc(OC)cc2)nnc1SCC(=O)c1ccccc1	.
Cc1occc1-c1nnc(SCC(=O)c2cc3ccccc3oc2=O)o1	.
CC1=Nn2c(nnc2-c2n[nH]c3c2CCC3)SC1	.
COc1ccc(C(=O)COC(=O)CCn2nnc(-c3cccs3)n2)cc1	.
CC(NC(=O)c1cccs1)C(c1cccs1)N1CCOCC1 (configuration not stated)	.
CCN1CCN(C(=O)c2ccc3c(=O)n(CCC4=CCCCC4)c(=O)[nH]c3c2)CC1	.
Cc1ccc(-c2nnn(CC(=O)N(c3ccccc3)C(C(=O)NC3CCCC3)c3ccco3)n2)o1 (configuration not stated)	60
CCOC(=O)C1=C(c2ccccc2)NC(SCC(=O)Nc2ccccc2C)=C(C#N)C1c1ccco1 (configuration not stated)	.
SMILES	HIV RNase H inh
O=C(COC(=O)C1COc2ccccc2O1)NC(=O)Nc1ccc2c(c1)OCCO2 (configuration not stated)	51.0
O=C(O)CCc1cc(I)c(Oc2ccc(O)c(I)c2)c(I)c1	.
C#CCNc1nc(CC)nc2c1nnn2Cc1ccccc1F	.
COc1ccc2oc(C(=O)C3CC3)c(NC(=O)CCCN3C(=O)c4ccccc4C3=O)c2c1	.
CC(C)C(=O)N1CCC(CN=Cc2c(O)n(C3CCCCC3)c(=O)n(C3CCCCC3)c2=O)CC1	.
Cc1c(C(=O)N2CCCCC2)sc(N)c1C#N	.
CCSc1nnc(NC(=O)c2csc3c2CCC(C)C3)s1 (configuration not stated)	58.1
C=CCn1c(SC/C=C/c2ccccc2)nnc1-c1sc(N)nc1C	.
CCCCOC(=O)Nc1sc2c(c1C(=O)OC)CCC2	.
COC(=O)c1ccc(CSc2ncnc3c2nnn3-c2ccc(F)cc2)o1	.
N#C/C(C(=O)N1CCOCC1)=C1/SC=C(c2ccccc2)N1c1ccccc1	.
COC(=O)c1nn2c(C(F)(F)F)cc(-c3ccc(Br)o3)nc2c1Br	64.1
Cc1cnc(-c2nnc(N(C)C(=O)c3ccncc3)s2)cn1	.
O=C(c1cnn(-c2ccccc2)c1-n1cccc1)N1CCN(C2CCCCC2)CC1	.
COc1ccc(C2=NCC(CSc3nccc(=O)[nH]3)S2)cc1 (configuration not stated)	.
Cc1ccc(S(=O)(=O)N(CC(=O)NCc2ccco2)Cc2ccccc2F)cc1	.
Cc1nc2ncnn2c(N2CCN(C(=O)Cc3cccs3)CC2)c1C	.
N#C/C(C(=O)c1ccccc1)=C1/SC=C(N)N1c1ccccc1	64.2
Cc1ccc(C2C(C(=O)c3cccs3)=C(O)C(=O)N2CCN2CCOCC2)o1 (configuration not stated)	.
Cn1c(=O)c2nc(-c3ccc(Cl)cc3Cl)oc2c2ccccc21	.
O=C(c1ccc(Cl)cc1)N1CCN(c2nc(N3CCCCC3)nc(N3CCCCC3)n2)CC1	.
CC1S/C(=C(\C#N)C(N)=O)N(c2ccc(F)cc2)C1=O (configuration not stated)	.
CCN1C(=O)Cc2cc(S(=O)(=O)N3CCOCC3)ccc21	.
COC(=O)c1ccc(C)c(NS(=O)(=O)c2ccc(OC)cc2)c1	.
O=c1c2cc(N3CCOCC3)ccc2[nH]c(=S)n1Cc1ccco1	55
NC(=O)CN1CCN(C(=O)Nc2ccccc2)CC1	.
Cc1ccc(NS(=O)(=O)c2ccc(C(=O)N3CCCN(C)CC3)cc2)cc1	.
